IL1B secr inh: inhibitors of inflammasome signaling (IL-1 beta secretion) | AID 743279 | activity change, % at 57.5 µM | THP-1 LPS/ATP IL-1B secretion, AlphaLISA, 16 h; hits give low values | actives 4.7% (n = 360,000); in the data active = activity change below about -50%; inconclusive = mostly about -30% to -49%
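Secreted IL-1B measured by AlphaLISA bead assay after 16 h compound exposure of THP-1 cells; compounds (final up to 57.5 uM) added 1 h before LPS (250 ng/mL) and ATP (1.25 mM) stimulation; lower signal means less secretion.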
HepG2 viability: HepG2 cytotoxicity, counter-screen for TGF-b inhibitors | AID 588856 | HepG2 CAGA-GFP viability, ATP luminescence, 18 h | actives 0.76% (n = 410,000) | Potency, µM (titrated, usually from 46.1 µM), usual class: cytotoxic
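HepG2 CAGA-GFP cells (1000/well, DMEM with 1% FBS) received compound, then TGF-beta at 500 pg/mL final, and were incubated 18 hours at 37 degrees C. Viability was read by CellTiter-Glo luminescence. Media-only wells were set as complete cell-killing and DMSO as no toxicity.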
S-ASM inh: human S-ASM enzyme inhibition. P17405. placental ASM, HMU-PC fluorogenic substrate, 60 min. actives 0.006% (n = 340,000). Potency, µM (top dose mostly 57.5 µM), hits mostly inhibitors
Target sequence (P17405 47-631 limits assumed): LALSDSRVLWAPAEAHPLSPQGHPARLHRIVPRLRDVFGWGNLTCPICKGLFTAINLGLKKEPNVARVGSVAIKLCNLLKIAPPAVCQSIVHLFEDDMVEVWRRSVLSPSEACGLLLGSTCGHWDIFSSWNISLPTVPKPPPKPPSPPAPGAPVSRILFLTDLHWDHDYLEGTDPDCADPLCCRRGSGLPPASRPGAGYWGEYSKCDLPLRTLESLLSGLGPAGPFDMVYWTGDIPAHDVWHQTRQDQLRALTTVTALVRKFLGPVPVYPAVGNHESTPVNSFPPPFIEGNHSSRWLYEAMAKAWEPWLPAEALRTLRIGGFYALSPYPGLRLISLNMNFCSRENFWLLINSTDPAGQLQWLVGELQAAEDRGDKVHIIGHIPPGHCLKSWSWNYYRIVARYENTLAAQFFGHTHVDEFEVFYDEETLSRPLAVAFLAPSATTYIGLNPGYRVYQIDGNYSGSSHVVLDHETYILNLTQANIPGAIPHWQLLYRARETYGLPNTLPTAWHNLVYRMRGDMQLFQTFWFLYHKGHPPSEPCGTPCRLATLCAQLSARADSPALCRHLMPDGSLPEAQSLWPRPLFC
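qHTS format. ASM enzyme prepared from human placenta hydrolyses the fluorogenic substrate HMU-PC0 (9 uM final) over 60 min at 37 °C after a 10 min compound preincubation.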
DT40 TDP1 CPT: growth inhibition of DT40 Tdp1-/-;hTDP1 cells with camptothecin (screen for TDP1 inhibitors); chicken DT40 Tdp1-/-;hTDP1 cells + 20 nM CPT, ATP luminescence, 48 h; Potency, µM (titrated, usually from 46.2 µM), usual class: inhibitors; actives 12% (n = 420,000); AID 686979; also: nearly all actives have a fitted effect of over 55% in size
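Cell growth measured by CellTiter-Glo luminescence after a minimum 48 h, 37 C compound exposure with 20 nM CPT in Tdp1-knockout DT40 cells stably expressing hTDP1, seeded 400/well; qHTS titration format.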
TDP1 cell noCPT: qHTS for Inhibitors of human tyrosyl-DNA phosphodiesterase 1 (TDP1): qHTS in cells in absence of CPT | DT40 Tdp1-/- hTDP1 cells, no CPT, ATP luminescence, 48 h | Potency, µM (titrated, usually from 46.2 µM), usual class: inhibitors | actives 15% (n = 420,000); also: nearly all actives have a fitted effect of over 55% in size
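Chicken DT40 Tdp1-/- cells stably complemented with human TDP1 were seeded at 400 cells/well with DMSO in place of 20 nM camptothecin. After compound pinning, cells grew at least 48 hr at 37 °C; viability read by CellTiter-Glo luminescence.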
TGFb SMAD3 inh: inhibitors of TGF-b signaling; HepG2 CAGA-GFP TGF-b/SMAD3 reporter, GFP fluorescence, 18 h; TGF-beta stimulated, 500 pg/mL final; Potency, µM (doses to about 46.1 µM), most hits filed as inhibitors; actives 1.2% (n = 410,000); AID 588855; also: nearly all actives have a fitted effect of over 65% in size
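First, reporter cells (HEPG2 CAGA-GFP) rested 2 h at 37 degrees C. Next, compounds were pinned in and TGF-beta added to 500 pg/mL final. After 18 h, GFP was imaged per cell and summed per well.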
A number is an active result; - = inactive; ? = inconclusive; . = no result given; [ ] = remark or other dose. Sampled rows, rich in hits. Any-hit rate of the full collection: about 19%. Unless noted, calls follow the shape of the dose curve; as a rule, active = well fitted curve in the direction sought with a large enough effect; inconclusive = small, poorly fitted or top-dose-only effect, or another doubt; inactive = no such curve, though single readings can be large; an effect the other way counts as inactive or inconclusive.

SMILES	IL1B secr inh	HepG2 viability	S-ASM inh	DT40 TDP1 CPT	TDP1 cell noCPT	TGFb SMAD3 inh
COc1ccc(NC(=O)CCC(=O)N2CCOCC2)c([N+](=O)[O-])c1	-	-	-	-	-	-
O=C(COc1ccccc1Cl)N1CCN(c2ccc([N+](=O)[O-])c(N3CCCCC3)c2)CC1	?	-	?	?	23µM	-
CCOc1ccccc1N(CC(=O)NCCSc1ccccn1)S(=O)(=O)c1ccccc1	-	-	-	?	?	-
Cc1cc2c(NC(=O)Nc3ccc(C(F)(F)F)cc3)cccc2nn1	-55	-	-	?	?	-
COc1ccc(NC(=O)Nc2ccc3c(c2)C(=O)N([C@H](C)CO)C[C@H](C)[C@H](CN(C)Cc2ccc(C(=O)O)cc2)OCCCC[C@@H](C)O3)cc1	-	-	.	-	-	-
COc1ccc(N(CC(=O)N2CCN(c3ccccc3)CC2)S(=O)(=O)c2ccccc2)cc1	-	-	.	16µM	18µM	-
O=C(O)/C=C/C(=O)Nc1ccccc1-c1ccccc1	-	-	-	8.2µM	10.3µM	-
COc1ccc(S(=O)(=O)N2CCCCC2)cc1NC(=O)c1c(F)cccc1Cl	-	-	-	?	16µM	-
CCn1c(SCC(=O)O)nc2sc3c(c2c1=O)CCC3	-	-	-	-	-	-
O=C(c1cc(-c2ccccc2)nc2ccccc12)N1N=C(C(F)F)CC1(O)C(F)F (stereo unspecified)	-	-	-	-	-	-
COc1ccc(-c2cc(C(F)F)nn2-c2ccc(S(N)(=O)=O)cc2)cc1F	.	.	.	-	-	.
CCc1ccc(OCC2c3cc(OC)c(OC)cc3CCN2C(=O)Cc2ccc(OC)c(OC)c2)cc1 (stereo unspecified)	.	-	.	?	?	11µM
CCc1nc2sc3c(O)cc(=O)[nH]c3c2cc1C	-	-	-	?	12µM	-
COc1ccc(CNC(=O)O[C@@H]2C[C@H]3C(=O)N(c4ccccc4)C(=O)[C@H]3[C@@]3(CN(S(=O)(=O)c4ccc(C)cc4)C[C@H]3C)[C@@H]2O)cc1OC	-64	-	.	?	26µM	?
Cc1ccccc1OCc1nnc(SCC(=O)Nc2ccc3nc(SCC(=O)NC(C)(C)C)sc3c2)n1C	-	-	-	18µM	?	-
Cc1ccc(S(=O)(=O)N2CCOC23CCN(C(=O)c2cc(Cl)ccc2Cl)CC3)cc1	-	-	-	?	?	-
COc1ccc(-c2nn(-c3ccccc3)cc2CO)cc1OC	-	-	-	?	-	-
CCSc1ncc(Cl)c(C(=O)Nc2c(C(=O)Nc3ccc(Cl)cc3)oc3ccccc23)n1	.	-	.	-	-	.
COC(=O)c1c(-c2cccs2)csc1NC(=O)c1ccc(OC)c(OC)c1	.	-	.	12µM	9.2µM	-
c1ccc(CCn2nnnc2C(c2cccnc2)N2CCN(c3nc4ccccc4s3)CC2)cc1 (stereo unspecified)	-64	-	-	18µM	11µM	?
O=C(c1ccccc1)c1c[nH]cc1-c1ccccc1	-	-	-	-	-	-
COc1ccc(C(=O)c2[nH]c(N)c(C(=O)NCCc3c[nH]c4ccccc34)c2-c2c(F)cccc2Cl)cc1	-	.	.	16.4µM	14.6µM	.
Cc1oc2ccc(O)c(CN3CCOCC3)c2c1C(=O)Nc1cccc(C(F)(F)F)c1	.	-	.	16µM	?	-
COc1cc(CNn2c(C)n[nH]c2=S)cc(Br)c1OCc1ccc(F)cc1	-	-	-	-	-	-
Cc1ccc(NC(=O)N2CCC3(CC2)Oc2ccccc2C(=O)N3Cc2ccc(F)cc2)cc1	.	-	.	?	?	-
SMILES	IL1B secr inh	HepG2 viability	S-ASM inh	DT40 TDP1 CPT	TDP1 cell noCPT	TGFb SMAD3 inh
COC(=O)CCCC(=O)NC1CCCN(C2Cc3ccccc3C2)C1 (stereo unspecified)	-	-	-	-	-	-
Clc1ccc(Nc2c(-c3ccccc3Cl)nc3ccc(Cl)cn23)cc1	.	-	.	?	26µM	-
COc1cc(C(=O)N2CCN(C(=O)c3cc(-c4ccc(Br)cc4)n[nH]3)CC2)cc(OC)c1OC	-	-	-	21µM	26µM	-
CCc1noc(C)c1C(=O)N(CC)CC(=O)NCc1ccc(F)cc1	-	-	.	-	-	-
Cc1ccc(NC(=O)CCCc2c[nH]c3ccccc23)nc1	-	-	-	-	-	-
O=C(O)c1ccccc1N/N=C/C1=C(N2CCOCC2)C(=C\c2ccccc2)/CC1	-	-	-	20.6µM	11.6µM	-
COc1cccc(-c2nc3nc(C)cc(C)n3c2Nc2c(C)cccc2C)c1	-	.	.	?	?	.
O=C(c1ccc2[nH]c3c(c2c1)CCCC3)N1CCN(c2ccc(F)cc2)CC1	-	-	-	23.1µM	?	?
CC1=C(/C=C/C(C)=C/C=C/C(C)=C/C=C/C=C(C)/C=C/C=C(C)/C=C/C(=O)[C@]2(C)CC(O)CC2(C)C)C(C)(C)CC(O)C1 (stereo partly specified)	.	.	.	-	-	.
CC(NC(=O)CCNC(=O)c1ccco1)c1ccc(F)cc1 (stereo unspecified)	-	-	-	-	-	-
CCn1c(SCC(=O)N2CCN(c3ccccc3)CC2)nnc1-c1c[nH]c2ccccc12	-	-	-	21µM	?	-
CCOc1ccccc1C(=O)OCC(=O)Nc1cccc(S(=O)(=O)N2CCCC2)c1	-	-	-	21µM	21µM	-
COCCNC(=O)c1[nH]c2cc(C)ccc2c1Sc1ccc(Cl)cc1	.	-	.	-	-	-
Cc1ccc(C(=O)Cn2cnc3ccccc3c2=O)cc1C	-	-	-	-	?	-
O=S(=O)(NCc1c(Cl)cccc1Oc1ccccc1)c1ccc(F)cc1	-	-	-	?	?	11.2µM
CCOC(=O)CSc1nc2ccc(NC(=O)COc3ccccc3)cc2s1	.	-	.	?	-	-
Cc1ccc(N2CC(=O)N(c3ccc(C)cc3)CC2=O)cc1	-	-	-	-	-	-
O=c1c2sc3ccccc3c2n(Cc2ccccc2F)c(=O)n1CCc1ccccc1	.	-	.	-	-	-
COc1ccccc1NC(=O)c1cc2c(CO)cnc(C)c2oc1=Nc1ccccc1	-	-	-	?	8.2µM	-
S=C(NCCc1ccccc1)NCc1cccc(Cl)c1	-	-	-	-	-	12.6µM
COCCNC(=O)C1CCCN(C(=O)c2ccnc(Cl)c2)CC1 (stereo unspecified)	-62	-	.	-	-	-

Assay outcomes deposited in PubChem BioAssay by National Center for Advancing Translational Sciences (NCATS).
